According to PubChem BioAssay (NCI):
About 83,000 compounds went through this panel and 20% of them were active in at least one assay; those are over-represented in the sample as a whole.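 48-hour exposure, single concentration, 96-well plates; percent growth endpoint where 0 means no net growth. Active: below 10.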 Calls of active or inactive are those of the source.

How the values were obtained:
Assay in all cases: NCI-60 one-dose screen, 48 h (100 = growth as untreated, 0 = no growth, -100 = all killed)
Conditions in all cases: 10 µM unless noted
HCT-15 colon = system: HCT-15 colon
HT29 colon = system: HT29 colon
SNB-75 CNS = system: SNB-75 CNS
SNB-19 CNS = system: SNB-19 CNS
U251 CNS = system: U251 CNS
UACC-62 melanoma = system: UACC-62 melanoma
LOX IMVI melanoma = system: LOX IMVI melanoma
SK-MEL-28 melanoma = system: SK-MEL-28 melanoma
SK-MEL-2 melanoma = system: SK-MEL-2 melanoma
EKVX NSCLC = system: EKVX NSCLC
SN12C renal = system: SN12C renal
UO-31 renal = system: UO-31 renal
TK-10 renal = system: TK-10 renal
ACHN renal = system: ACHN renal
CAKI-1 renal = system: CAKI-1 renal
CCRF-CEM leukemia = system: CCRF-CEM leukemia
MOLT-4 leukemia = system: MOLT-4 leukemia
SK-MEL-5 melanoma = system: SK-MEL-5 melanoma
A498 renal = system: A498 renal

Measured: growth

COc1cccc(/C=C2\Oc3cc(OCCN4CCCC4)ccc3C2=O)c1
inactive: HCT-15 colon 67% | HT29 colon 35.2% | SNB-75 CNS 87.3% | SNB-19 CNS 102% | U251 CNS 92.1% | UACC-62 melanoma 106% | LOX IMVI melanoma 76.1% | SK-MEL-28 melanoma 102% | SK-MEL-2 melanoma 102% | EKVX NSCLC 89.3% | SN12C renal 97.3% | UO-31 renal 80.8% | TK-10 renal 89.3% | ACHN renal 104% | CAKI-1 renal 98.5% | CCRF-CEM leukemia 71.6% | MOLT-4 leukemia 88.9%

Cc1nn(-c2ccc(F)cc2)c2ncnc(Oc3ccc(NC(=O)Nc4ccc(Cl)c(C(F)(F)F)c4)cc3)c12
inactive: HCT-15 colon 111% | HT29 colon 109% | SNB-75 CNS 88.1% | SNB-19 CNS 98.9% | U251 CNS 97.9% | SK-MEL-5 melanoma 99.1% | UACC-62 melanoma 96.6% | SK-MEL-28 melanoma 102% | SK-MEL-2 melanoma 102% | EKVX NSCLC 105% | SN12C renal 95.1% | UO-31 renal 100% | TK-10 renal 104% | ACHN renal 102% | CAKI-1 renal 95.3% | A498 renal 99.2% | CCRF-CEM leukemia 102% | MOLT-4 leukemia 104%

O=C(Cc1ccc(/C=C/C(=O)c2ncc[nH]2)cc1)Nc1ccccc1
active: HT29 colon 4.83% | CCRF-CEM leukemia 3.9%
inactive: HCT-15 colon 12.9% | SNB-75 CNS 58.4% | SNB-19 CNS 22.6% | U251 CNS 11.3% | UACC-62 melanoma 68.5% | LOX IMVI melanoma 10.1% | SK-MEL-28 melanoma 98.9% | SK-MEL-2 melanoma 82.8% | EKVX NSCLC 64.6% | SN12C renal 21.8% | UO-31 renal 31.3% | TK-10 renal 49.1% | ACHN renal 76% | A498 renal 83.5% | MOLT-4 leukemia 29.1%

CN1C(=O)C2(SCC(C(=O)NCc3ccccc3)N2C(=O)C2CCCCC2)c2ccccc21 (centres undefined)
inactive: HCT-15 colon 99.2% | HT29 colon 102% | SNB-75 CNS 47.2% | SNB-19 CNS 98.5% | U251 CNS 98.3% | UACC-62 melanoma 93.4% | LOX IMVI melanoma 91.6% | SK-MEL-28 melanoma 113% | SK-MEL-2 melanoma 81.8% | EKVX NSCLC 86.8% | SN12C renal 102% | UO-31 renal 64% | TK-10 renal 115% | ACHN renal 104% | A498 renal 98.9% | CCRF-CEM leukemia 102% | MOLT-4 leukemia 78.7%

Cc1cc(C)c2nc3nc(C)cc(C)c3c(N)c2c1
active: UO-31 renal -1.17% | ACHN renal 5.3% | MOLT-4 leukemia -18.6%
inactive: HCT-15 colon 16.4% | HT29 colon 18% | SNB-75 CNS 52.7% | SNB-19 CNS 35.3% | U251 CNS 15.3% | SK-MEL-5 melanoma 26.8% | UACC-62 melanoma 41.8% | SK-MEL-28 melanoma 38.7% | SK-MEL-2 melanoma 30.4% | EKVX NSCLC 28.1% | SN12C renal 24.9% | TK-10 renal 41.4% | CAKI-1 renal 10.4% | A498 renal 47% | CCRF-CEM leukemia 42.3%

Clc1ccc2c(NCCCNc3nc(-n4ccnc4)nc4ccccc34)ccnc2c1
inactive: HCT-15 colon 87% | HT29 colon 75.1% | SNB-75 CNS 71.1% | SNB-19 CNS 92.1% | U251 CNS 83.5% | UACC-62 melanoma 94.3% | LOX IMVI melanoma 82.1% | SK-MEL-28 melanoma 93.1% | SK-MEL-2 melanoma 103% | EKVX NSCLC 70.3% | SN12C renal 84.4% | UO-31 renal 78.8% | TK-10 renal 102% | ACHN renal 97.7% | A498 renal 78.2% | CCRF-CEM leukemia 75.2% | MOLT-4 leukemia 68%

COc1ccc(C(=O)COc2ccc(/C=C3\Oc4ccc(OC)cc4C3=O)cc2)cc1
inactive: HCT-15 colon 102% | HT29 colon 110% | SNB-75 CNS 101% | SNB-19 CNS 92.7% | U251 CNS 93% | SK-MEL-5 melanoma 97.5% | UACC-62 melanoma 90.1% | SK-MEL-28 melanoma 137% | SK-MEL-2 melanoma 86.4% | EKVX NSCLC 99.4% | SN12C renal 101% | TK-10 renal 119% | ACHN renal 105% | CAKI-1 renal 98.3% | A498 renal 98.9% | CCRF-CEM leukemia 72.6% | MOLT-4 leukemia 83.6%

COc1ccccc1NS(=O)(=O)c1ccc2oc(SC(C)C)nc2c1
inactive: HCT-15 colon 125% | HT29 colon 96.3% | SNB-75 CNS 102% | SNB-19 CNS 93.7% | U251 CNS 138% | SK-MEL-5 melanoma 49.9% | UACC-62 melanoma 59.9% | SK-MEL-28 melanoma 115% | SK-MEL-2 melanoma 66.4% | EKVX NSCLC 55.9% | SN12C renal 89.3% | UO-31 renal 73.5% | TK-10 renal 102% | ACHN renal 151% | CAKI-1 renal 71.2% | A498 renal 91.4% | CCRF-CEM leukemia 65% | MOLT-4 leukemia 69.6%
